# Laboratory results as given in PubChem BioAssay.
# This is one part of the list. Results filed as inconclusive are left out. A number with no mark means an inactive call. Calls of active or inactive are those of the source.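 Rule for the calls, unless noted: active = thallium entry rate above the same plate's blocked-transporter control wells by more than 3 SD; inconclusive = the two repeat wells disagree; inactive = the rest.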
# Columns and labels:
# [1] = molecular target: Solute carrier family 12 member 5 (Homo sapiens) (UniProt Q9H2X9); assay: retest of KCC2 transport modulators without sodium – cell-based, HEK293 KCC2, thallium flux, secondary assay, confirmation (AID 1713;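 active = thallium flux slope above the same plate's solvent-only control mean plus 3 SD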); conditions: FluoZin2 fluorescence, at 10 µM, hits give high values
# [2] = PubChem AID 1714; conditions: HEK293-KCC2 + bumetanide/ouabain, thallium flux FluoZin2; at 10 µM; hits give high values;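 note: raw slope of fluorescence over initial fluorescence between 10 and 20 s after thallium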
# [3] = molecular target: Solute carrier family 12 member 5 (Homo sapiens) (UniProt Q9H2X9); assay: retest of KCC2 transport modulation, ouabain-free – cell-based, HEK293 KCC2, thallium flux, FluoZin2, secondary assay 2, confirmation (AID 1715;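 active = thallium flux slope more than 3 SD above or below the plate's solvent-only control mean, mostly below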;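 note: raw slope with 0.1% DMSO as baseline and bumetanide as block control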); conditions: HEK293-KCC2, thallium flux FluoZin2 fluorescence; at 10 µM; actives lie on both sides; F/F0 rise rate, 10–20 s post-thallium
# [4] = compound effects on native HEK Tl+ uptake – HEK cells, counterscreen 1, counter-screen for KCC2 modulator project, confirmation (AID 1716;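 active = thallium flux rate significantly above the same plate's solvent-only control wells, beyond their mean plus 3 SD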); conditions: HEK293 parental cells, thallium flux FluoZin2, ouabain; at 10 µM; baseline-ratio fluorescence slope, 10–20 s after thallium
# [5] = molecular target: Solute carrier family 12 member 5 (Homo sapiens) (UniProt Q9H2X9); assay: modulation of KCC2 thallium flux in HEK cells – cell-based, ouabain, retest, confirmation (AID 1717;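 active = thallium flux slope beyond 3 SD from same-plate DMSO control mean in most replicates, usually higher, sometimes lower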;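 note: slope of initial-normalized fluorescence between seconds 10 and 20 after thallium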); conditions: HEK293-KCC2, thallium flux FluoZin2 fluorescence, at 10 µM, bidirectional: low = inhibitor, high = activator
# [6] = native HEK Tl+ uptake effects, second counter-screen – HEK cells, counterscreen 2, counter-screen for KCC2 modulator project, confirmation (AID 1718;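 active = thallium flux slope above the same plate's solvent-control mean plus 3 SD in both duplicate wells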;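 note: run without ouabain in cells lacking the KCC2 cotransporter; slope of fluorescence scaled to its starting value between 10 and 20 s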); conditions: HEK293 parental, thallium flux FluoZin-2 fluorescence slope; at 10 µM
# Chain of Solute carrier family 12 member 5 (Homo sapiens) (Q9H2X9 whole entry, looked up): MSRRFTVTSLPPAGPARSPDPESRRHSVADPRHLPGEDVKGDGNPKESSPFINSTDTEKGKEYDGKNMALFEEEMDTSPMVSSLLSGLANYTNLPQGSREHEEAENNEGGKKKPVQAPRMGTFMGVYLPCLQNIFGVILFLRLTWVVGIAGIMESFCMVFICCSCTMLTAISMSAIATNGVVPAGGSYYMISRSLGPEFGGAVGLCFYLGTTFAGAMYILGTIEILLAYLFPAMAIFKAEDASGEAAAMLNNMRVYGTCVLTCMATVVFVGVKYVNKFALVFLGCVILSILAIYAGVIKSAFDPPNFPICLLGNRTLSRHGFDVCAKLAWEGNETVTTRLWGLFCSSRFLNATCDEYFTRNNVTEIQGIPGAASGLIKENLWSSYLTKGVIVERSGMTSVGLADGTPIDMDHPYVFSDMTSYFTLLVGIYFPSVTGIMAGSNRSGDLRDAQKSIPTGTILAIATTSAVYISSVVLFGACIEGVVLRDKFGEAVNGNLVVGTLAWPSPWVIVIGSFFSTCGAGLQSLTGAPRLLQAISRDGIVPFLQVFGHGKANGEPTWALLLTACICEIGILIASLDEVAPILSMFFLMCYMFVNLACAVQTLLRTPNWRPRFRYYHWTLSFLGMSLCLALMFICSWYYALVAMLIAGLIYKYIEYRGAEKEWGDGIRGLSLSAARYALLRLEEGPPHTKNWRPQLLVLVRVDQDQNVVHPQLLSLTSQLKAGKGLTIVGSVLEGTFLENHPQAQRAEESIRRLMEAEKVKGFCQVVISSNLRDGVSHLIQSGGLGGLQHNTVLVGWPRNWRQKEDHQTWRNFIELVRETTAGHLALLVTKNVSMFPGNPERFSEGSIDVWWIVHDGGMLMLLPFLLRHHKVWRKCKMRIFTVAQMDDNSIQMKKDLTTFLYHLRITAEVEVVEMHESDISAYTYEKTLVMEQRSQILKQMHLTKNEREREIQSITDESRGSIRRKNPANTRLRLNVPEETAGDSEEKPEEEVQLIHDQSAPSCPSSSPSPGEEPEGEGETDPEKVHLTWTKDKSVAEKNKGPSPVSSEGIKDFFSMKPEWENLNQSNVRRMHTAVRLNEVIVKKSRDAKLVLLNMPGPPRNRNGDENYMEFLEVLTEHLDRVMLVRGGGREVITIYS
SMILES,normalised thallium flux (F/F0 slope) [1],normalized thallium flux [2],normalized thallium flux [3],thallium flux rate (normalised fluorescence) [4],"raw Tl+ flux slope (below DMSO = inhibition, above = activation) [5]",thallium flux slope [6]
Cc1cc(C)nc(SC(C)C(=O)N/N=C/c2cccs2)n1 (stereo unspecified),0.00759,0.00586,0.0302,0.00741,0.0216,0.00957
O=C(Cn1c(-c2ccc(Cl)cc2)noc1=O)N1CCN(c2ccccc2F)CC1,0.00839,0.00664,0.0245 (active),0.00698,–,0.00981
c1ccc2c(C[n+]3csc4ccccc43)cccc2c1,0.0079,0.0261 (active),0.0399 (active),0.0169 (active),0.0315 (active),0.0219 (active)
CC(=O)NNC(=O)c1csc(Cc2c(Cl)sc3ccc(Cl)cc23)n1,0.00965,0.0419 (active),0.0308,0.0146 (active),–,0.0112 (active)
Cc1nc(SCC(=O)N2CCc3ccccc3C2)c2c(C)c(C)sc2n1,0.0151,0.00522,0.0244 (active),0.00764,0.0144,0.0108
COc1ccccc1/C=C/C=N/n1c(-c2ccc(Cl)cc2Cl)n[nH]c1=S,0.0112,0.0155 (active),0.0312,0.0105 (active),0.0229,0.011
O=[N+]([O-])c1ccccc1/C=N/n1c(COc2ccccc2)n[nH]c1=S,0.00593,0.0786 (active),0.0297,0.0168 (active),–,0.0116 (active)
O=C(CNC(=O)c1ccco1)OCC(=O)c1ccccc1,0.00594,0.00472,0.0319,0.00754,0.0197,0.01
CCC(C)Cn1c(O)cc2nn(-c3nc4ccccc4s3)c(=O)c-2c1C (stereo unspecified),0.00617,0.0393 (active),0.0456 (active),0.0308 (active),0.0409 (active),0.0328 (active)
Oc1c(C=Nc2cccc3nsnc23)ccc2ccccc12,0.00934,0.00749,0.0296,0.00781,0.0438,0.0106
COc1ccc(C(=O)NC2(C(F)(F)F)NC(=O)N(CCCc3ccccc3)C2=O)c(OC)c1OC (stereo unspecified),0.00692,0.00586,0.0307,0.00683,0.0134 (active),0.0109
Cc1cccc(NS(=O)(=O)c2ccc(C)c(C(N)=O)c2)c1,0.00589,0.00471,0.0297,0.00787,0.0187,0.0102
CCC(=O)NC(=Nc1nc2ccccc2s1)NC(=O)CC,0.00696,0.0683 (active),0.0951 (active),0.0894 (active),0.0811 (active),0.0859 (active)
O=[N+]([O-])c1c(NCCO)cc(Sc2nc3ccccc3s2)c2nonc12,0.0147 (active),0.0297 (active),0.0332,0.0134 (active),0.0556 (active),0.0128 (active)
CCOc1cccc(/C=N/N2C(=O)CSC2=S)c1O,0.00656,0.0152 (active),0.0319,0.0178 (active),–,0.0167 (active)
Cc1ccc(OCC(=O)NNC(=S)NCc2ccccc2)cc1,0.00584,0.0196 (active),0.0307,0.0156 (active),0.0206,0.0162 (active)
COC(=O)c1cccnc1NC(=S)NC(C)C,0.0244 (active),0.0413 (active),0.0368,0.035 (active),0.0394 (active),0.0178 (active)
Cc1ccc(NCc2n[nH]c(=S)n2-c2ccccc2)cc1Cl,0.00768,0.0747 (active),0.0302,0.00846 (active),–,0.00946
Brc1ccc(C2=CC(c3ccco3)n3ncnc3N2)cc1 (stereo unspecified),0.00373 (active),0.00178 (active),0.0209 (active),0.00407 (active),0.00899 (active),0.00724 (active)
COc1ccc2[nH]c(=S)cc(C)c2c1,0.00897,0.0111 (active),0.0317,0.0146 (active),0.0267,0.0122 (active)
O=C(CN(c1cccc(Cl)c1)S(=O)(=O)c1ccccc1)NN=C1CCCC1,0.0069,0.00505,0.0271,0.00791,0.0178,0.00991
CN(C)CCn1c(=S)[nH]c2ccc(Cl)cc2c1=O,0.00617,0.0089 (active),0.0337,0.0128 (active),–,0.0165 (active)
